Data published in PubChem BioAssay AID504834 (National Center for Advancing Translational Sciences (NCATS), 2011).
In all, about 320,000 compounds went through this assay and about 22,000 (6.9%) were called active. Not shown: some 27% with an inconclusive outcome. The list comes from a sample in which actives are over-represented; it also holds similar structures and randomly drawn compounds. A number with no mark means an inactive call. Calls come from the whole dose curve; as a rule, active = well fitted inhibition curve with a large enough effect; inconclusive = small, poorly fitted or top-dose-only effect, or another doubt; inactive = no such curve, though single readings can be large or run the other way.

Assay: Primary qHTS for delayed death inhibitors of the malarial parasite plastid, 96 hour incubation
Conditions: P. falciparum luciferase reporter growth; series mostly up to 28.7 µM; activity change, negative = inhibition: at the top concentration
Method in brief: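 Infected RBCs, 2% Hct / 0.05% parasitemia final; luciferase-reporter P. falciparum; cpd 96 h, 37 C, 5% CO2; luciferase detection reagent; luminescence.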
% is set by controls: 0 for no effect and ±100 for the full control effect; potency is the fitted concentration of half-maximal effect.

Row | SMILES | activity change, negative = inhibition [%] | Potency
1 | CCOC(=O)c1cccc(NC(=O)CCc2nnc3ccc(N4CCOCC4)nn23)c1 | 12.9 | 
2 | O=C(COc1ccc2ccc(=O)oc2c1)NCC(O)c1ccccc1 (stereo unspecified) | -26.5 | 
3 | Oc1ccc(N=Cc2c(O)ccc3ccccc23)cc1 |  | 6.57 µM (active)
4 | O=C(Cc1cccc2ccccc12)NNC(=O)Nc1ccc(Cl)cc1 | 0.722 | 
5 | Cc1ccc(C)c(NS(=O)(=O)c2c(C)[nH]c(C)c2C(=O)N2CCCCC2)c1 | 29.7 | 
6 | O=C(COC(=O)Cc1ccccc1F)NCCc1ccccc1 | 12.9 | 
7 | O=C(NCC1CCCO1)/C(=C/c1ccc(Cl)cc1)NC(=O)c1ccccc1 (stereo unspecified) | -28.1 | 
8 | CN(Cc1cccc2ncccc12)C(=O)CC1C(=O)NCCN1Cc1ccc(F)cc1 (stereo unspecified) |  | 13.1 µM (active)
9 | CCOC(=O)c1c(NC(=O)Cn2nc(C(F)(F)F)cc2C)sc2c1CCC2 | 31.5 | 
10 | O=c1[nH]c(=O)n(Cc2ccco2)c2c1C(C(F)(F)F)(C(F)(F)F)N=C(c1ccco1)N2 | 38 | 
11 | O=C(COC(=O)Cc1ccccc1F)NNC(=O)c1ccc(Cl)cc1 | 59.7 | 
12 | Cc1ccc(C)c(N2CCN(C(=O)CCCn3c(=O)c4cccn4c4cccnc43)CC2)c1 |  | 13.1 µM (active)
13 | Cc1cccc(N2C(=O)c3ccc(C(=O)Nc4cccc(C(=O)O)c4)cc3C2=O)c1 |  | 13.1 µM (active)
14 | COc1ccc(CNC(=O)c2ccc(Br)s2)cc1OC | 5.99 | 
15 | O=C(CN1C(=O)c2cccc3cccc1c23)Nc1ccccc1 | 6.14 | 
16 | O=C(Cc1ccc(F)cc1)N/N=C/c1ccc2c(c1)OCO2 | 94.1 | 
17 | CCOc1ccc(NC(=O)CC2C(=O)N(c3ccccc3)C(=O)N2CCOC)cc1 (stereo unspecified) | 35.9 | 
18 | CCCCCCCNC(=O)C1(CC2CC(c3cccc(Br)c3)=NO2)CCN(C(=O)c2cc(OCC)c(OCC)c(OCC)c2)CC1 (stereo unspecified) |  | 0.329 µM (active)
19 | CCOC(=O)COc1ccc(Cl)cc1C1NC(=O)NC(C)=C1C(C)=O (stereo unspecified) | -16 | 
20 | C[C@H](NC(=O)[C@@H]1Cc2ccccc2CN1C(=O)OC(C)(C)C)C(=O)NC1CCCC1 | -19.6 | 
21 | CN(CC(=O)Nc1ccc(F)cc1)CC(=O)N1CCCCC1 | -15 | 
22 | CC1CCCN(C(=O)CN2C(=O)c3ccccc3S2(=O)=O)C1 (stereo unspecified) | 309 | 
23 | COc1cccc(Cn2cc(/C=N/NC(=O)c3cc(O)cc(O)c3)c3ccccc32)c1 | -22.1 | 
24 | Cc1cccc(NC(=S)N2CCC(O)CC2)c1C | -2.87 | 
25 | O=C(O)/C=C/c1cn(Cc2ccccc2)nc1-c1cccs1 | 2.18 | 
26 | CN(C)c1ccc(CNC(=O)CN2C(=O)COc3ccc(S(=O)(=O)N4CCCC4)cc32)cc1 | 12.7 | 

Row | SMILES | activity change, negative = inhibition [%] | Potency
27 | Cc1ccnc(NS(=O)(=O)c2ccc(NC(=O)c3oc4ccc(F)cc4c3C)cc2)n1 | 2.11 | 
28 | CCOc1ccc(NC(=O)CCC(=O)N/N=C/c2ccc([N+](=O)[O-])s2)cc1 |  | 4.15 µM (active)
29 | Cc1cc(=O)oc2c(C(=O)c3ccccc3)c(OCC(N)=O)ccc12 | 0.359 | 
30 | Cc1cc(=O)n2nc(N3CCC(C(=O)Nc4c(F)c(F)c(F)c(F)c4F)CC3)sc2n1 |  | 4.15 µM (active)
31 | O=c1c2ccccc2nnn1CSc1nnnn1-c1ccccc1 | 46 | 
32 | COc1ccc(Nc2nc(-c3ccccc3)cs2)cc1 | 8.91 | 
33 | Cc1nc2ccc(C(=O)N3CCN(c4ccccc4)CC3)cc2s1 | -6.37 | 
34 | O=C(C1CC(=O)N(C2CCCC2)C1)N1CCN(c2cccc(C(F)(F)F)c2)CC1 (stereo unspecified) | -14.5 | 
35 | Cc1ccc(-c2nc(CS(=O)CC(=O)NC3CCCC3)c(C)o2)cc1 (stereo unspecified) |  | 4.65 µM (active)
36 | COC(=O)C1=C(Nc2ccc(OC)cc2)C=C(C)C(C(=O)OC)C1c1ccc(C)cc1 (stereo unspecified) | -9.49 | 
37 | CCc1nc2ccccc2c(C(=O)NCc2ccc(OC)cc2)c1C | -18.8 | 
38 | CCc1ccc(NC(=O)NC(C)c2ccc3c(c2)OCO3)cc1 (stereo unspecified) | 10.4 | 
39 | COc1ccccc1N1CC(C(=O)Nc2nnc(SCC(=O)NC(C)C)s2)CC1=O (stereo unspecified) | 1.01 | 
40 | C[C@@H](NC(=O)[C@@H]1Cc2ccccc2CN1)C(=O)NC1CCCC1 | -9.37 | 
41 | COc1ccc(S(=O)(=O)N2CCN(C(C)C(=O)Nc3ccc(C(C)C)cc3)CC2)cc1 (stereo unspecified) | -96.3 | 
42 | O=C(Nc1ccc(OCC(=O)N2CCOCC2)cc1)c1cc(F)c(F)cc1Cl | -15.8 | 
43 | Cc1cccc(CN2CCC(CNC(=O)Nc3ccc(F)c(Cl)c3)CC2)c1 | 6.46 | 
44 | CCCOc1cccc(C(=O)NCCCNC(=O)c2cccnc2)c1 | 95.6 | 
45 | Cc1cc(C)cc(NC(=O)c2cccc(NC(=O)C3C4CC5OC(=O)C3C5C4)c2)c1 (stereo unspecified) |  | 0.0738 µM (active)
46 | COCCN(C(=S)Nc1ccccc1OC)C1CCN(C(C)C)CC1 | -15.9 | 
47 | CC(=O)Cn1cnc2c(cnn2-c2ccccc2)c1=O | 2.1 | 
48 | Cc1ccnc(N2C(=O)c3ccc([N+](=O)[O-])cc3C2=O)c1 | -15.9 | 
49 | CCOC(=O)c1cc(Sc2ccccc2N)cc(C(=O)OCC)n1 | -16.9 | 
50 | CC(=O)OCc1cc2cc(C)ccc2[nH]c1=O | -4.43 | 
51 | COC(=O)c1cc(S(=O)(=O)N2CCC(C(N)=O)CC2)oc1C | 5.4 | 
